# Source: PubChem BioAssay (Tox21)
# Records with an inconclusive call do not appear. Calls of active or inactive are those of the source. Calls come from the whole dose curve; as a rule, active = well fitted cell-killing curve with a large enough effect in the repeat runs; inconclusive = weak or mixed curves, or effect the other way; inactive = no such curve, though single readings can be large or run the other way.
# Test: qHTS assay to identify small molecule antagonists of the glucocorticoid receptor (GR) signaling pathway - cell viability counter screen (AID 720693); note: nearly all actives have a fitted effect of over 55% in size
# Details: GR-bla HeLa viability, CellTiter-Glo luminescence, 18 h, with 5 nM dexamethasone present; series mostly up to 58.5 µM; viability change, negative = cytotoxic: at the top concentration
# From the text: National Center for Advancing Translational Sciences [NCATS]
# NIH Chemical Genomics Center [NCGC]
# U.S. Environmental Protection Agency [EPA]
# National Institutes of Environmental Health Sciences [NIEHS]
# National Toxicology Program [NTP]
# U.S. Food and Drug Administration [FDA]
# The Glucocorticoid receptor (GR) is one of the members of the nuclear receptor family of ligand-dependent transcription factors. GR plays a critical role in carbohydrate, protein and lipid metabolisms and programmed cell death. CellSensor GR-bla HeLa cell line (Invitrogen) contains a beta-lactamase reporter gene under the control of the glucocorticoid response element stably integrated into HeLa cells, a cervical cancer cell line that expresses glucocorticoid receptor. The activation of the reporter gene under culture conditions can be detected by fluorescence intensity. This cell line has been used to screen the Tox21 10K compound library and to identify the compounds that inhibit the GR signaling. The cytotoxicity of the Tox21 compound library against the GR-bla HeLa cell line was tested in parallel by measuring the cell viability using CellTiter-Glo assay in the same wells.
# Tox21 Assay Protocol Summary:
# The GR-bla HeLa cells were dispensed at 1500 cells/5 ul/well in 1536-well black wall/clear bottom plates using a Multidrop Combi (ThermoFisher Scientific, Waltham, MA) dispenser. After the assay plates were incubated at a 37 C/5% CO2 incubator for 4 hours, 23 nL of compounds dissolved in DMSO, positive controls or DMSO only was transferred to the assay plate by a pintool station (Kalypsys, San Diego, CA), followed by addition of 1 uL of dexamethasone (5 nM, final concentration in the well). The plates were incubated at 37 C for 18 hours. After 1 uL of LiveBLAzerTM B/G FRET substrate was added using a Flying Reagent Dispenser (Aurora Discovery, San Diego, CA), the plates were incubated at room temperature (RT) for 2 hours, and fluorescence intensity was measured by an Envision plate reader (PerkinElmer, Shelton, CT). After measurement of bla assay, 3 ul CellTiter-Glo (Promega, Madison, WI) was added to measure the cytotoxicity and the plates were then incubated at RT for 30 min. The luminescence was measured using a ViewLux (Perkin Elmer) plate reader.
# % is set by controls: 0 for no effect and ±100 for the full control effect.
SMILES,"viability change, negative = cytotoxic",Potency
CCCCCCBr,-10.8% [at 78.9 µM] (inactive),
C=C(C)[C@@H]1CC=C(C=O)CC1,11.1% (inactive),
CN1C[C@@H](NS(=O)(=O)N(C)C)C[C@@H]2c3cccc4c3c(cn4C)C[C@H]21,1.83% (inactive),
CC1(C)C(=O)NC(=O)NC1=O,-0.619% (inactive),
Cc1cnc[nH]1,0.473% (inactive),
CNCC(=O)c1ccc(O)c(O)c1,-10.3% (inactive),
CCCCOC(=O)c1ccccc1C(=O)O,-9.56% (inactive),
C[C@]12CC[C@H]3[C@@H](CC=C4C[C@@H](O)CC[C@@]43C)[C@@H]1CC[C@@H]2O,-16.9% (inactive),
C(CCOCC1CO1)COCC1CO1 (stereo not given),0.659% (inactive),
CC(C)[N+](=O)[O-],-3.76% (inactive),
NC(=O)c1cc([N+](=O)[O-])cc([N+](=O)[O-])c1,-1.06% (inactive),
CCOP(=O)(N=C1SCCS1)OCC,5.37% (inactive),
CC1CCC(=O)O1 (stereo not given),-1.23% (inactive),
O=C(NCO)NCO,6.54% [at 78.9 µM] (inactive),
COc1ccc(C(=O)N2CCCC2=O)cc1,-5.42% (inactive),
O=[N+]([O-])c1cccc2cccnc12,-4.87% [at 78.9 µM] (inactive),
CC(C)CC(N(C)C)C1(c2ccc(Cl)cc2)CCC1 (stereo not given),4.95% (inactive),
CN(N=O)C(N)=O,6.61% (inactive),
CCS(=O)(=O)C(C)(C)S(=O)(=O)CC,8.95% (inactive),
O=[N+]([O-])c1cccc(O)c1,5.64% [at 78.9 µM] (inactive),

SMILES,"viability change, negative = cytotoxic",Potency
C#C[C@]1(O)C=C[C@H]2[C@@H]3CCC4=CC(=O)CC[C@@H]4[C@H]3CC[C@@]21CC,-14.1% (inactive),
COc1ncc(F)c2nc(S(=O)(=O)Nc3c(F)cccc3F)nn12,2.02% (inactive),
CC(C)NCC(O)c1ccc(N)c(C#N)c1 (stereo not given),0.601% (inactive),
Cc1ncc2n1-c1ccc(Cl)cc1C(c1ccccc1F)=NC2,-14.6% (inactive),
ClCC(Cl)(Cl)Cl,5.31% [at 78.9 µM] (inactive),
Nc1cc(Cl)ccc1O,-17.7% (inactive),
O=C(O)c1ccc2[nH]cc(CCCCN3CC=C(c4ccccc4)CC3)c2c1,-10.4% (inactive),
CCN(CC)c1nc(C)cc(OP(=S)(OC)OC)n1,4.3% (inactive),
[As]#[In],-6.53% (inactive),
CCC(=O)c1ccccc1,-3.98% (inactive),
Cc1ncsc1CCCl,8.99% (inactive),
N#CC(Cl)(Cl)Cl,1.6% (inactive),
C#CCN1C(=O)COc2cc(F)c(N3C(=O)C4=C(CCCC4)C3=O)cc21,4.62% (inactive),
Cc1ncc(CNC(=O)N(CCCl)N=O)c(N)n1,2.66% (inactive),
CCOC(=O)/C=C(C)/C=C/C[C@@H](C)CCCC(C)C,-12.5% (inactive),
CCCCN(CCCCO)N=O,6.67% (inactive),
O=[N+]([O-])c1cccc2c([N+](=O)[O-])cccc12,-1.84% [at 78.9 µM] (inactive),
CC(C1CC1)C(O)(Cn1cncn1)c1ccc(Cl)cc1 (stereo not given),6.11% (inactive),
COc1cc2c(cc1OC)[C@@]13CCN4CC5=CCO[C@H]6CC(=O)N2[C@H]1[C@H]6[C@H]5C[C@H]43,,inactive
O=C(Nc1ccccc1)N(Cc1ccc(Cl)cc1)C1CCCC1,20.9% (inactive),
